In the library only some 12% were active in any assay of this set; here they are far more common.
Pf growth 48h: inhibits P. falciparum growth in the first generation, 48 h; Potency, µM (doses to about 28.7 µM), for the others: at the highest dose activity change, negative = inhibition, hits mostly inhibitors; hit rate 5.9% among 310,000; P. falciparum luciferase growth in erythrocytes, 48 h; note: % is set by controls: 0 for no effect and ±100 for the full control effect
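Parasite viability was followed by luminescence of a genomically integrated firefly luciferase. Cultures held 0.1% parasitemia at 2% hematocrit (final), incubated under 5% CO2 at 37 C.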
Pf growth 96h: P. falciparum growth inhibition at 96 hours; P. falciparum luciferase reporter growth, 96 h; Potency, µM (doses to about 28.7 µM), for inactives: at the highest dose activity change, negative = inhibition, hits mostly inhibitors; hit rate 6.9% among 320,000; AID 504834; note: % is set by controls: 0 for no effect and ±100 for the full control effect
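Readout is luminescence from an integrated firefly luciferase in P. falciparum. Red cells, 2% hematocrit and 0.05% parasitemia final, were cultured with compound through two parasite generations (96 hours) at 37 C, 5% CO2.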
SARS PLpro yeast: blocks SARS-CoV papain-like protease in a yeast assay; S. cerevisiae expressing SARS-CoV PLpro, growth rescue; Potency, µM (top dose mostly 32.9 µM), for inactives: at the highest dose activity, positive = growth rescue, most hits filed as activators; hit rate 0.19% among 330,000; calls by dose curve; note: 0% is about no effect; nearly all actives have a fitted effect of over 55% in size
Sm TGR inh: inhibitors of Schistosoma mansoni thioredoxin glutathione reductase; hit rate 3% among 360,000; Potency, µM (series often up to 114 µM), inactives show at the top dose activity change, negative = inhibition, most hits filed as inhibitors; Q962Y6; purified TGR, DTNB reduction, TNB absorbance 405 nm; note: % is set by controls: 0 for no effect and ±100 for the full control effect; nearly all actives have a fitted effect of over 60% in size
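Kinetic colorimetric format: TGR-catalysed, NADPH-driven DTNB reduction monitored via TNB absorbance. Enzyme dispensed at 20 nM; compound exposure 15 min at room temperature before reaction start.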
The depositor's hits bear a star; ? = inconclusive; . = not tested or not shown. Unless noted, calls come from the whole dose curve; as a rule, active = well fitted curve in the direction sought with a large enough effect; inconclusive = small, poorly fitted or top-dose-only effect, or another doubt; inactive = no such curve, though single readings can be large; an effect the other way counts as inactive or inconclusive. Potency is the fitted concentration of half-maximal effect.

SMILES	Pf growth 48h	Pf growth 96h	SARS PLpro yeast	Sm TGR inh
O=C(Nc1ccc(Cl)c(Cl)c1)Nc1ccc(N2CCCC2)c(S(=O)(=O)Nc2ccccc2Cl)c1	13.1µM*	3.7µM*	1.7%	-0.8%
COc1cc2c(cc1OC)CN(CC(=O)Nc1ccc(C)c(S(=O)(=O)N3CCOCC3)c1)CC2	?	11.7µM*	9.5%	3.5%
O=C(Nc1ccc(F)cc1)Nc1ccc(N2CCCC2)c(S(=O)(=O)Nc2ccccc2Cl)c1	9.28µM*	4.65µM*	3.5%	0.7%
O=C(C1=C[C@H](C2CC2)C[C@H](OCc2ccc(CO)cc2)O1)N1CCN(Cc2ccc3c(c2)OCO3)CC1	?	?	1.3%	1.4%
Cc1ccc(S(=O)(=O)N/N=C\c2ccc3c(c2)OCO3)c(C)c1	26.8%	-17.4%	-7.8%	0.9%
C=C(C)COc1ccc2c(C)c(CC(=O)N3C[C@H]4C[C@@H](C3)c3cccc(=O)n3C4)c(=O)oc2c1C	?	11.7µM*	-7.2%	-8.2%
O=C(CNC(=S)N(Cc1ccccc1Cl)C1CCCC1)NCCCN1CCOCC1	10.4µM*	-17.8%	1.1%	1.0%
COc1cccc(/C=C2/CN(C)CC3=C2OC(N)=C(C#N)C3c2cccc(OC)c2)c1 (stereo not drawn)	13.1µM*	?	-5.4%	?
Cc1c(C(=O)N2CC(C(=O)N3CCCCC3)Oc3ccccc32)oc2ccccc12 (stereo not drawn)	?	13.1µM*	-3.7%	0.2%
CCC(Sc1nc2nccnc2c(=O)n1Cc1ccc(F)cc1)C(=O)NC1CCCCC1 (stereo not drawn)	.	.	.	0.4%
Cc1nnc2c3ccccc3nc(N3CCN(c4cccc(Cl)c4)CC3)n12	.	.	.	1.8%
Cc1cc(C)cc(N(CCC#N)C(=O)CSc2nc3ccccc3c(=O)[nH]2)c1	.	.	2.0%	.
CC(C#N)Sc1ccc(S(=O)(=O)N(C)C2CCCCC2)cn1 (stereo not drawn)	1.1%	-9.9%	-3.2%	-6.9%
O=C(NCc1ccco1)C(c1cccs1)N(C(=O)C1COc2ccccc2O1)c1cccc(O)c1 (stereo not drawn)	10.4µM*	?	-1.6%	35.5µM*
COCC(C)n1c(SCC(=O)NC(=O)NC2CCCC2)nc2ccccc2c1=O (stereo not drawn)	13.1µM*	?	-1.0%	-17.0%
CCOC(=O)Cc1csc(NC(=O)CSc2ncnc3c2cnn3-c2ccc(OC)cc2)n1	9.28µM*	?	2.5%	-3.1%
C#CCn1c(C2CC(=O)N(c3ccc(OCC)cc3)C2)nc2ccccc21 (stereo not drawn)	.	.	.	6.1%
OC1CCN(c2ncnc3nc[nH]c23)CC1	0.5%	53.5%	13.3%	-9.3%
COc1ccc(C(NC(=O)c2ccco2)c2ccc(OC)c(OC)c2)cc1OC	-19.8%	81.0%	2.8%	-11.1%
CCN1CCN(Cc2ccc(NC(=O)c3ccc(C)c(NC(=O)C[C@@H]4NC(=O)[C@H](Cc5ccccc5)NC4=O)c3)cc2C(F)(F)F)CC1	?	?	8.4%	5.8%
CCCCn1c(SCC(=O)Nc2cc(C(F)(F)F)ccc2Cl)nnc1C(CC)N(C)C (stereo not drawn)	8.28µM*	?	0.4%	3.5%
Cc1cc(C(C)(C)C)ccc1OC(=O)C1=CC=CN2CCS(=O)(=O)N=C12	5.6%	-4.0%	-1.2%	-14.6%
Nc1ccc(C(=O)n2c3ccccc3c3ccccc32)cc1	-12.1%	2.33µM*	?	-1.7%
COc1ccc(C(CCN2CCOCC2)c2c(O)cc(OC)cc2OC)cc1 (stereo not drawn)	3.7µM*	3.29µM*	4.4%	-12.9%
O=C1/C(=C\c2ccco2)CCC/C1=C\c1ccco1	186.9%	?	-27.5%	1.41µM*
SMILES	Pf growth 48h	Pf growth 96h	SARS PLpro yeast	Sm TGR inh
CCCc1nnc(NC(=O)Cc2coc3ccc(C)cc23)s1	.	.	.	3.9%
O=C1/C(=C/c2ccco2)CCC1C1CCCC1 (stereo not drawn)	35.7%	?	-6.8%	50.1µM*
Cn1cccc1/C=N/N1CCN(c2ccccc2)CC1	0.0%	56.1%	-1.4%	44.7µM*
COc1ccc(CNC(=S)NC2CCCCC2)cc1	17.6%	?	0.7%	4.1%
C/C(=N\NC(=S)NC(C)C)c1ccc(Cl)s1	-28.7%	?	?	-6.5%
CC(=O)Nc1ccc(NC2=Nc3ccccc3N3C2=Nc2c(c(C)nn2-c2ccccc2)C3c2ccccc2)cc1 (stereo not drawn)	0.928µM*	?	?	15.6%
CC(=O)N1N=C(c2ccc(Cl)cc2)CC1c1ccco1 (stereo not drawn)	14.7%	-5.2%	-0.7%	1.6%
CCc1ccc(NC(=O)COc2coc(CN3CCN(c4ccccc4)CC3)cc2=O)cc1	5.22µM*	?	-1.8%	-7.6%
C#CCOCCOCCOCCNc1nc(N2CCN(C(=O)CCCCCCCCCCNC(=O)Cn3cc(C[C@@H](C)O)nn3)CC2)nc(N2CCN(C(=O)CCCCCCCCCCNC(=O)[C@H](CCCN=C(N)N)n3cc(C[C@@H](C)CC)nn3)CC2)n1	1.31µM*	1.04µM*	3.2%	-11.2%
COc1cccc2c1C(=O)c1c(O)c3c(c(O)c1C2=O)C[C@@](O)(C(=O)CO)C[C@@H]3OC1CC(N)C(O)C(C)O1 (stereo partly drawn)	0.426µM*	0.0675µM*	.	.
CN1CCN(S(=O)(=O)c2cccc(C(=O)Oc3ccccc3Cl)c2)CC1	1.9%	38.3%	4.2%	2.9%
COc1ccc(CNC(=O)CCCCCNC(=O)N2CCn3c2nc2ccccc23)cc1	?	?	-2.1%	-5.4%
COC(=O)c1sccc1NC(=O)Nc1ccccc1Cl	14.2%	?	-3.8%	3.6%
CC1CCc2sc(C(=O)NC3CCN(Cc4ccccc4)CC3)cc2C1 (stereo not drawn)	8.28µM*	6.57µM*	-2.1%	26.4%
COc1ccccc1NC(=O)CN1C(=O)CCS(=O)(=O)c2ccccc21	-4.3%	?	-2.9%	?
CC(=O)c1ccccc1Oc1cc(NN2CCCCC2)c([N+](=O)[O-])cc1[N+](=O)[O-]	-19.1%	?	-1.5%	-0.3%
CCOC(=O)c1oc2ccccc2c1NC(=O)c1ccco1	18.5%	-25.3%	2.8%	0.7%
COc1ccc(CNC(=O)c2cc3oc4ccccc4c3n2C)cc1OC	.	.	.	-1.2%
COCCN(C(=O)COC(=O)C(c1ccccc1)c1ccccc1)c1c(N)n(Cc2ccccc2)c(=O)[nH]c1=O	10.4µM*	7.38µM*	2.5%	2.5%
CCn1c(CNC(=O)C23CC4CC(CC(C4)C2)C3)nnc1SCC(=O)Nc1ccc(F)cc1	.	.	.	2.0%
COc1ccc(-n2c(O)c(/C=N/NS(=O)(=O)c3ccc(C)c([N+](=O)[O-])c3)c3ccccc3c2=O)cc1OC	?	11.7µM*	-0.4%	10µM*
Cc1ccc(OCC(=O)N2CCCCC2C)c([N+](=O)[O-])n1 (stereo not drawn)	.	.	1.8%	.
Cc1[nH]c(=O)[nH]c(=O)c1/C=N/NC(=O)CCCCCNC(=O)OC(C)(C)C	39.3%	?	1.3%	9.7%
O=c1oc2ccc(Cl)cc2nc1/C=C(\O)c1ccco1	?	14.7µM*	-5.5%	?
Cc1cc(N2CCC(C)CC2)nc(NCc2ccccc2)n1	10.4µM*	7.38µM*	-15.4%	4.4%
COc1ccc(CCNC(=O)CSc2nc(O)c(C(C)C)c(=O)[nH]2)cc1OC	-22.6%	13.6%	5.6%	-10.7%
CCn1cc(C(=O)N2CCCc3ccccc32)c2cc(OC)c(OC)cc2c1=O	14.7µM*	.	6.1%	6.7%

Bioassay records deposited in PubChem BioAssay by National Center for Advancing Translational Sciences (NCATS).
